Test [1] is described as follows: CCTE_Shafer_MEA_dev_per_burst_interspike_interval: CCTE's Neural Network Formation Assay for Burst Interspike Interval, Shafer Lab (AID 2284044).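 Also: mean spike spacing inside bursts as AUC over recordings on days 5 7 9 12.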 The procedure, abridged:
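Spontaneous activity of maturing rat cortical networks is recorded on DIV 5, 7, 9 and 12 under chronic compound exposure beginning at plating. Endpoint: burst interspike interval well-mean, collapsed into trapezoidal AUC and fitted in the negative direction relative to DMSO.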

Test [2] in a line: CCTE_Shafer_MEA_dev_burst_duration_mean: CCTE's Neural Network Formation Assay for Mean Burst Duration, Shafer Lab (AID 2284045). The procedure, abridged:
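Mean single-electrode burst duration (first to last spike), averaged over bursting electrodes per well, then integrated as area-under-curve across recordings at days 5, 7, 9 and 12. Rat cortical cultures on MEAs, compound present from plating, refreshed at feeds.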

The nature of test [3]: CCTE_Shafer_MEA_dev_interburst_interval_mean: CCTE's Neural Network Formation Assay for Mean Interburst Interval, Shafer Lab (AID 2284046).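 Also: well-mean interburst interval of bursting electrodes as AUC over four recording days; curve fitted for decrease in interburst interval relative to DMSO.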 The procedure, abridged: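 Recordings on days 5, 7, 9 and 12 give well-mean interburst interval across actively bursting electrodes, summarized as area under the curve. Cultures: rat cortical neurons, continuous exposure from day 0, compound renewed at feeds; decrease analyzed versus DMSO.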

Test [4] is described as follows: CCTE_Shafer_MEA_dev_inter_network_spike_interval_mean: CCTE's Neural Network Formation Assay for Mean Inter-network Spike Interval, Shafer Lab (AID 2284047). In a few lines:
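Primary rat cortical neurons on 16-electrode MEA wells, exposed from plating day 0 through DIV 12, compound renewed at DIV 5 and 9 media changes. Mean interval between network-spike peaks recorded DIV 5, 7, 9, 12; collapsed as trapezoidal AUC, fitted downward versus DMSO.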

Test [5] can be described thus: CCTE_Shafer_MEA_dev_network_spike_number: CCTE's Neural Network Formation Assay for Number of Network Spikes, Shafer Lab (AID 2284048).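 Also: synchronized bursts across electrodes counted on days 5 7 9 12 and integrated as AUC.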 In a few lines:
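Number of network spikes (coordinated firing across electrodes) recorded on days 5, 7, 9 and 12 and summarised as area under the curve. Rat cortical cultures on MEA, continuous compound exposure with full medium/treatment exchange at DIV 5 and 9.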

Test [6] can be described thus: CCTE_Shafer_MEA_dev_network_spike_peak: CCTE's Neural Network Formation Assay for Mean Number of Electrodes in Network Spike, Shafer Lab (AID 2284049).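 As to AC50: fitted for loss of signal meaning fewer electrodes in network spikes than DMSO.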 In a few lines:
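Rat cortical primary culture, 1.5 x 10^5 cells/well, 48-well MEA (16 electrodes/well). Dosing day 0 through DIV 12, full media/compound exchange DIV 5, 9. AxIS adaptive spike detection; AUC over days 5/7/9/12; loss-of-signal vs DMSO.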

Test [7] in a line: CCTE_Shafer_MEA_dev_network_spike_duration_std: CCTE's Neural Network Formation Assay for Standard Deviation of Network Spike Duration, Shafer Lab (AID 2284052).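 Also: hits are decreases in network spike duration SD versus DMSO vehicle.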 The procedure, abridged:
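Primary rat cortical neurons on PEI-coated 16-electrode MEA wells, exposed from plating day 0 through day 12 with compound renewed at DIV 5 and 9. Network spike duration SD recorded on days 5, 7, 9, 12, collapsed as trapezoidal AUC; loss-of-signal fit versus DMSO.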

Test [8] can be described thus: CCTE_Shafer_MEA_dev_per_network_spike_spike_number_mean: CCTE's Neural Network Formation Assay for Mean Number of Spikes in a Network Spike, Shafer Lab (AID 2284053). In a few lines: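 Primary rat cortical neurons on 48-well, 16-electrode MEA plates were exposed from plating to DIV 12, with dosing renewed on DIV 5 and 9. Spikes per network spike (0.05 s peak window) were recorded on DIV 5, 7, 9 and 12 and collapsed as trapezoidal AUC versus DMSO.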

Test [9] can be described thus: CCTE_Shafer_MEA_acute_AB: CCTE's Alamar Blue Assay for Cytotoxicity in the Neural Acute Assay, Shafer Lab (AID 2284069; active = hit-call score of the fitted dose curve at least 0.9, where 1 is the maximum;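 also: active compounds lower the viability signal compared with DMSO wells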). In a few lines:
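Primary rat cortical neurons on MEA plates, exposed acutely after baseline recording on day 13 or 15 post-plating. Viability by CellTiter Blue resazurin reduction (1:6 reagent dilution), fluorescence 544/590 nm; loss of signal versus DMSO.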
In general terms: Alamar Blue is a resazurin reagent that responds to reducing activity.

A short description of test [10]: CCTE_Shafer_MEA_dev_AB: CCTE's Alamar Blue Assay for Cytotoxicity in the Neural Network Formation Assay, Shafer Lab (AID 2284083; active = hit-call score of the fitted dose curve at least 0.9, where 1 is the maximum;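 also: twelve days of exposure from plating with re-dosing on DIV 5 and 9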). In a few lines: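 Primary rat cortical neurons on PEI-coated 48-well MEA plates, 1.5 x 10^5 cells/well in laminin drop; compound exposure from day 0 of plating for twelve days, renewed at medium changes on DIV 5 and 9. Viability read as resazurin reduction by fluorescence, relative to DMSO.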

The nature of test [11]: CCTE_Shafer_MEA_acute_LDH: CCTE's Lactate Dehydrogenase Assay for Cytotoxicity in the Neural Acute Assay, Shafer Lab (AID 2284086; active = hit-call score of the fitted dose curve at least 0.9, where 1 is the maximum;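 also: active means LDH release rises above DMSO vehicle level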). The procedure, abridged: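 LDH absorbance at 490 nm in medium taken right after 40-min compound exposure; rat primary cortical neuron networks on MEA plates, days post-plating 13 or 15. Increase over DMSO baseline scored as cytotoxicity.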
A short description of test [12]: CCTE_Shafer_MEA_dev_mutual_information_norm: CCTE's Neural Network Formation Assay for Mutual Information Normalization, Shafer Lab (AID 2284091). The procedure, abridged: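 Shared information across electrodes, tracked on days 5, 7, 9 and 12 of network development and collapsed as trapezoidal area under the curve. Rat cortical cultures were treated continuously from plating, with treatment renewed at feeds on DIV 5 and 9; DMSO baseline, negative-direction fit.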

Test [13] in a line: CCTE_Mundy_HCI_Cortical_Synap_Neur_Matur_NeuriteSpotCountPerNeuriteLength: CCTE's Synaptogenesis and Neurite Maturation Assay in rat cortical cells for Neurite Spot Count per Neurite Length, Mundy Lab (AID 2284210). In a few lines:
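Synaptophysin spots per unit neurite length, measured by automated imaging of MAP2/synaptophysin/Hoechst-stained neurons. Cultures from rat cortex received chemical at DIV 7 with media change through DIV 12; glial growth arrested by AraC at DIV 5; DMSO baseline.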

Test [14] can be described thus: CCTE_Mundy_HCI_Cortical_Synap_Neur_Matur_BPCount: CCTE's Synaptogenesis and Neurite Maturation Assay in rat cortical cells for Branch Point Count, Mundy Lab (AID 2284211). The procedure, abridged: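 In this multiplexed morphology assay, cortical cells from rat receive chemicals at DIV 7 and are fixed at DIV 12, then immunostained and imaged; branch points are counted, with DMSO as baseline.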

In test [15] the test system is DIO2 (gene 1734). Nature of the test: CCTE_GLTED_hDIO2: CCTE's human Deiodinase 2 (DIO2) Inhibition Assay, Great Lakes Toxicology and Ecology Division (GLTED) Lab (AID 2284050; active = hit-call score of the fitted dose curve at least 0.9, where 1 is the maximum). The procedure, abridged: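 Readout: absorbance from Sandell-Kolthoff detection of free iodide released by human DIO2 during a 3 h incubation with chemical. Cell-free format, n=3; activity fitted relative to DMSO negative control.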

Test [16] concerns DIO3 (gene 1735). Nature of the test: CCTE_GLTED_hDIO3: CCTE's human Deiodinase 3 (DIO3) Inhibition Assay, Great Lakes Toxicology and Ecology Division (GLTED) Lab (AID 2284055; active = hit-call score of the fitted dose curve at least 0.9, where 1 is the maximum;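 also: potency is for inhibition seen as loss of released iodide signal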). In a few lines: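 hDIO3 (adenovirus-expressed) + test chemical, 3 h incubation; free iodide quantified by Sandell-Kolthoff reaction, absorbance read-out. DMSO negative control, n=3.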
Test [17] in a line: CCTE_Shafer_MEA_dev_LDH: CCTE's Lactate Dehydrogenase Assay for Cytotoxicity in the Neural Network Formation Assay, Shafer Lab (AID 2284068; active = hit-call score of the fitted dose curve at least 0.9, where 1 is the maximum;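 also: exposure for twelve days from plating with re-dosing on DIV 5 and 9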). The procedure, abridged: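 Primary rat cortical neurons were plated on PEI/laminin MEA plates and exposed from day 0 for twelve days, with compound renewed at DIV 5 and 9. Cytotoxicity was determined by spectrophotometric LDH assay relative to DMSO.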

Records with an inconclusive call do not appear. The source made the active and inactive calls. The calls were made as follows, unless noted: active = hit-call score of the fitted dose curve at least 0.9, where 1 is the maximum; inactive = score below 0.9.

Turning to `CC[C@H]1OC(=O)[C@H](C)[C@@H](O[C@H]2C[C@@](C)(OC)[C@@H](O)[C@H](C)O2)[C@H](C)[C@@H](O[C@@H]2O[C@H](C)C[C@H](N(C)C)[C@H]2O)[C@](C)(O)C[C@@H](C)C(=O)[C@H](C)[C@@H](O)[C@]1(C)O`, the compound was called inactive in test [1], in test [2], in [3], in test [4], in test [5] and in test [6]. For the same compound, the compound was classed as inactive in test [7], in test [8], in test [9], in test [10], in test [11] and in [12]. Moreover, the result in [13] and in test [14] was inactive.

Take `CC[C@H]1CC[C@H](NCc2cc3c(cc2OC)[C@H]2C[C@H]2C(=O)N3C)[C@H](c2ccccc2)N1`: the compound was called inactive in test [9] and in test [11].

One may read the AC50 as the concentration at which the activity in the assay is half-maximal. With `CCOc1cccc(-n2cc(C(=O)N3CCN(c4cc(C(=O)O)c5ccccc5c4)CC3)nc2-c2ccc(C)cc2)c1`, the AC50 in test [15] was 100 µM (active); in test [16] it was 140 µM (active).

Turning to `COc1ccc(-n2nc(C(F)F)cc2-c2ccc(S(C)=O)cc2)cc1` (stereo not given), the compound was classed as inactive in test [1], in [2], in test [3], in test [4], in [5] and in test [7]. Besides, the result in [8], in test [10] and in test [12] was inactive. Also, the AC50 in test [6] is 1.98 µM (active); in test [17], 603 nM (active).

`O=C1CCC(N2C(=O)c3ccccc3C2=O)C(=O)N1` (stereo not given): the outcome in [1], in test [2], in test [3], in test [4], in [5] and in test [6] was inactive. Moreover, the call in test [7], in test [8], in test [17], in test [12], in [13] and in test [14] was inactive.

For the compound `O=C(O)CCN(C1(C(=O)NO)CCCC1)S(=O)(=O)c1ccc(Oc2ccc(F)cc2)cc1`, the result in [9] and in test [11] was inactive.

For `O=C(O)c1cc(N=Nc2ccc(S(=O)(=O)Nc3ccccn3)cc2)ccc1O`, the compound was called inactive in test [9] and in test [11].

Take `O=C(OC[C@H]1O[C@@H](OC(=O)c2cc(O)c(O)c(OC(=O)c3cc(O)c(O)c(O)c3)c2)[C@H](OC(=O)c2cc(O)c(O)c(OC(=O)c3cc(O)c(O)c(O)c3)c2)[C@@H](OC(=O)c2cc(O)c(O)c(OC(=O)c3cc(O)c(O)c(O)c3)c2)[C@@H]1OC(=O)c1cc(O)c(O)c(OC(=O)c2cc(O)c(O)c(O)c2)c1)c1cc(O)c(O)c(OC(=O)c2cc(O)c(O)c(O)c2)c1`: the values for the AC50 in [15] and in test [16] were 22.4 µM (active) and 14.8 µM (active), respectively.

`Nc1nc2ncc(CNc3ccc(C(=O)N[C@@H](CCC(=O)O)C(=O)O)cc3)nc2c(=O)[nH]1`: the compound was called inactive in test [1], in test [2], in [3], in test [4], in test [5] and in [6]. Also, the compound was classed as inactive in test [7], in [8], in test [17] and in [12].

For `Cn1c(=O)c2c(ncn2C)n(C)c1=O`, the result in test [1], in test [2], in test [3], in test [4], in test [5] and in test [6] was inactive. Besides, the outcome in test [7], in [8], in test [9], in test [12], in test [13] and in test [14] was inactive.

For `COc1ccc2sc(C(=O)Nc3nnn[nH]3)c(OC(C)C)c2c1`, the compound was classed as inactive in [9] and in test [11].

As for `CCCCCCCCCCCCc1ccccc1`, the outcome in test [9] and in [11] was inactive.

`CCCCCCc1ccc(O)cc1O`: in [11], the call was inactive.

For the compound `NC(=O)NO`, the outcome in test [1], in [2], in test [3], in test [4], in [5] and in test [6] was inactive. For the same compound, the call in [7], in test [8], in [12], in [13] and in test [14] was inactive.

For the origin of these results see PubChem BioAssay (EPA / NIEHS).
